POLI inh – inhibitors of human DNA polymerase iota. Q9UNA4. Pol iota fluorescent replication assay, 10 min. Potency, µM (titrated, usually from 115 µM), inactives show at the top dose activity, negative = inhibition, usual class: inhibitors. 390,000 tested, 1% active. AID 588590; further: potency means the concentration at half of the fitted maximal effect
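Pol iota at 10 nM preincubated 15 min with compounds at room temperature; reaction started with fluorescent substrate, 50 nM final. Fluorescence read kinetically at 0 and 10 min; buffer-only wells as negative control.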
Pol eta inh-1 – blocks human DNA polymerase eta activity; Q9Y253; recombinant Pol eta, fluorescent DNA replication assay; Potency, µM (titrated, usually from 114 µM), for the others: at the top dose activity change, negative = inhibition, usual class: inhibitors; 390,000 tested, 1.2% active; AID 588591; further: potency means the concentration at half of the fitted maximal effect; on the % scale 0 is the no-effect control and ±100 the full control effect
Target sequence (Q9Y253 whole entry, looked up): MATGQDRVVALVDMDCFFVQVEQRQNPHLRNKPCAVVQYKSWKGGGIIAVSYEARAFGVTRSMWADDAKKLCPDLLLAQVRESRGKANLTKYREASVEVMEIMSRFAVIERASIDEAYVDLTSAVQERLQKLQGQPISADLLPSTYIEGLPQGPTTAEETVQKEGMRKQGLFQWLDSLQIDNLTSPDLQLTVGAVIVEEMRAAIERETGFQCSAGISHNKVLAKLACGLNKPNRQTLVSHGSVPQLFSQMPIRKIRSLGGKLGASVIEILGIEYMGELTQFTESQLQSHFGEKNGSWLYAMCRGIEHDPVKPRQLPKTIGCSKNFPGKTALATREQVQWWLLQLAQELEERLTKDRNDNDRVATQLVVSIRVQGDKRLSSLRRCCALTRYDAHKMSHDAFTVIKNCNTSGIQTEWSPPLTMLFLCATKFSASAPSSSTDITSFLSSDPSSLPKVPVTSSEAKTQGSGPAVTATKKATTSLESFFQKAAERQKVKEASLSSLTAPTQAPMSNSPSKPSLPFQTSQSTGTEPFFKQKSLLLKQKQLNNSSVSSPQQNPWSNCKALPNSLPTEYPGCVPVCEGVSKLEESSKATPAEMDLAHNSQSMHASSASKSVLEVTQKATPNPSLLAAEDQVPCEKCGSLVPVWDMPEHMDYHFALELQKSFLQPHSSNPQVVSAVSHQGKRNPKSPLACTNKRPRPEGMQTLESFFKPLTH
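Pol eta (10 nM) was preincubated with compounds for 15 min at room temperature, after which fluorescent replication substrate (50 nM final) was added to start the reaction. Fluorescence was read kinetically at 0 and 10 min.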
Pol kappa inh-1 – blocks human DNA polymerase kappa activity. AID 588579. Potency, µM (highest dose often 107 µM), inactives show at the highest dose activity, negative = inhibition, usual class: inhibitors. purified Pol kappa, fluorescent DNA synthesis assay, 10 min. 400,000 tested, 0.53% active. Q9UBT6; further: potency means the concentration at half of the fitted maximal effect; on the % scale 0 is the no-effect control and ±100 the full control effect
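Kinetic fluorescence screen: compound preincubated 15 min RT with 10 nM enzyme; 50 nM substrate (final) initiates; reads at 0/10 min.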
Pol beta inh – DNA polymerase beta (human) inhibition. Potency, µM (highest dose often 114 µM), inactives show at the top dose activity change, negative = inhibition, actives largely listed as inhibitors. 340,000 tested, 1.3% active. P06746. Pol beta primer extension/strand displacement, fluorescence kinetic; further: potency means the concentration at half of the fitted maximal effect; on the % scale 0 is the no-effect control and ±100 the full control effect
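Pol beta (10 nM) and compounds were preincubated 15 min at room temperature, then 50 nM substrate (final) started primer extension/strand displacement. Reads were taken at 0 and 10 min; concentration-response data were fitted to a four-parameter Hill equation.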
PI5P4K alpha inh – inhibitors of human PI5P4K alpha; max response, %; PI5P4Kalpha enzyme, ADP-Glo luminescence, 60 min; hits give low values; AID 652105; 330,000 tested, 1.2% active; P48426; active means max response of -50% or lower; inconclusive means between -30% and -50%; inactive means -30% or higher; further: value at the top dose of about 77 µM; on the % scale 0 is the no-effect control and ±100 the full control effect
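Enzyme plus substrate dispensed, test compounds pinned in, then ATP (5 microM final) added. After 60 min at RT, ADP-Glo reagent 1 for 45 min and reagent 2 for 30 min preceded luminescence imaging.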
WRN helicase inh-1 – inhibitors of human WRN helicase; Q14191; WRN helicase unwinding, fluorescent forked duplex, kinetic; Potency, µM (doses to about 114 µM), without a hit: at the highest dose activity change, negative = inhibition, usual class: inhibitors; 360,000 tested, 0.46% active; AID 651768; further: potency means the concentration at half of the fitted maximal effect; on the % scale 0 is the no-effect control and ±100 the full control effect; nearly all actives have a fitted effect of over 55% in size
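Kinetic red-fluorescence monitoring (525/598 nm) tracks WRN helicase activity after 100 nM fluorophore-quencher forked duplex and 2 mM ATP are added to 20 nM enzyme pretreated 15 min at room temperature with compound.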
POLI cherry-pick – Confirm cherry-picked inhibitors of human polymerase iota; shares compounds with Pol kappa inh-1; Pol iota primer extension, TAMRA/BHQ fluorescence; Potency, µM, usual class: inhibitors; 1,500 tested, 77% active; further: potency means the concentration at half of the fitted maximal effect
Pol kappa inh-2 – confirmation of human DNA polymerase kappa inhibitors; shares compounds with Pol eta inh-1; purified Pol-kappa, fluorescent strand-displacement substrate; Potency, µM, most hits filed as inhibitors; 920 tested, 76% active; AID 720501; further: potency means the concentration at half of the fitted maximal effect
Pol eta inh-2 – confirmation of human DNA polymerase eta inhibitors. Potency, µM, usual class: inhibitors. AID 720502. 2,600 tested, 64% active. shares compounds with Pol eta inh-1. Pol eta primer extension, TAMRA/BHQ fluorescence, 10 min; further: potency means the concentration at half of the fitted maximal effect
WRN helicase inh-2 – WRN helicase inhibition, cherry-pick retest; WRN helicase DNA unwinding, fluorescence kinetic; shares compounds with WRN helicase inh-1; 610 tested, 63% active; Potency, µM (doses to about 57.1 µM), for the others: at the top dose activity, negative = inhibition, actives largely listed as inhibitors; AID 720497; further: potency means the concentration at half of the fitted maximal effect; nearly all actives have a fitted effect of over 65% in size
TO displacement – counter-screen for WRN helicase inhibitors: DNA binding. Potency, µM (titrated, usually from 57.1 µM), for the others: at the highest dose activity change, negative = inhibition, hits mostly inhibitors. thiazole orange DNA binding displacement, fluorescence. 610 tested, 10% active. AID 720499. shares compounds with WRN helicase inh-1;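 further: drop in dye fluorescence marks compound binding to DNA; potency means the concentration at half of the fitted maximal effect; on the % scale 0 is the no-effect control and ±100 the full control effect; nearly all actives have a fitted effect of over 60% in size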
BLM counter – BLM helicase inhibition, WRN selectivity check; shares compounds with WRN helicase inh-1; Recombinant BLM helicase DNA unwinding, red fluorescence; Potency, µM (top dose mostly 57.1 µM), without a hit: top-dose activity change, negative = inhibition, most hits filed as inhibitors; 610 tested, 60% active; further: potency means the concentration at half of the fitted maximal effect; nearly all actives have a fitted effect of over 60% in size
ADP-Glo counter – counter-screen for PI5P4K inhibitors: ADP-Glo detection interference, no enzyme; shares compounds with PI5P4K alpha inh; ADP-Glo detection counter-screen, luciferase luminescence, no enzyme; Potency, µM (doses to about 76.9 µM), for the others: at the highest dose activity change, negative = inhibition, usual class: inhibitors; 1,100 tested, under 10 active; AID 743285
The depositor's hits bear a star; i = inactive; ? = inconclusive; . = no result shown; [ ] = dose if it differs, or a comment. Only some compounds are listed: those with a hit (about 2.8% of all), similar ones and a draw of the others. Unless noted, the call rests on the fitted dose curve; in most records, active means well fitted curve in the direction sought with a large enough effect; inconclusive means small, poorly fitted or top-dose-only effect, or another doubt; inactive means no such curve, though single readings can be large; an effect the other way counts as inactive or inconclusive.

SMILES | POLI inh | Pol eta inh-1 | Pol kappa inh-1 | Pol beta inh | PI5P4K alpha inh | WRN helicase inh-1 | POLI cherry-pick | Pol eta inh-2 | ADP-Glo counter | others
CCC(C(=O)Nc1ccc(C(=O)OC)cc1)n1nc(-c2ccc(C)c(C)c2)ccc1=O (stereo not given) | -6% | -10% | -4% | ? | . | . | . | . | .
C=CCn1c(SCC(=O)c2ccc(O)c(O)c2)nnc1-c1ccc(OC)cc1 | 50µM* | 10µM* | 45µM* | . | -51* | 28µM* | ? | ? | . | WRN helicase inh-2=17µM*;TO displacement=-4%;BLM counter=?
COc1ccc(OC)c([N+](=O)[O-])c1C(N)=O | 18µM* | 50µM* | ? | 6.3µM* | -65* | ? | 21* | 30* | -10%
O=c1c(C(c2ccc(O)cc2)c2c(O)nc3n(c2=O)CCCS3)c(O)nc2n1CCCS2 | ? | 13µM* | ? | -5% | ? | ? | ? | 76* | . | WRN helicase inh-2=?;TO displacement=-3%;BLM counter=19µM*
Cc1ccc(C)n1-c1sc2c(c1C(=O)O)CCCC2 | ? | 7.9µM* | 50µM* | 14µM* | -17 | ? | 60* | 27* | . | WRN helicase inh-2=14µM*;TO displacement=0%;BLM counter=15µM*
O=C1COc2ccc(C(=O)COC(=O)c3ccc4ccccc4n3)cc2N1 | ? | ? | -29% | ? | -18 | ? | 47* | ? | . | WRN helicase inh-2=14µM*;TO displacement=11%;BLM counter=8.6µM*
COc1ccc(-n2nc3c(N4CCC(C(=O)NCCc5ccccc5C)CC4)nnc(C)c3c2C)cc1 | 38% | -5% | -2% | 10% | 0 | -4% | . | . | .
O=C(N=Nc1c(O)[nH]c2ccccc12)c1cccc(S(=O)(=O)Nc2ccccc2Cl)c1 | 3% | -4% | -10% | 3% | -22 | -17% | . | . | .
C(=C\c1nc2ccccc2o1)/c1ccc2c(c1)OCO2 | 10% | . | 1% | . | . | . | . | . | .
O=C1ON=C(c2ccccc2)/C1=C/c1ccc(O)cc1 | -10% | -13% | -2% | -1% | ? | -32% | . | . | .
COc1ccc2nc(-n3c(O)c(C4=c5ccccc5=NC4=O)[nH]c3=S)sc2c1 | ? | 8.9µM* | ? | 8.9µM* | -67* | 25µM* | 27* | 27* | . | Pol kappa inh-2=17*
COc1ccc2ccccc2c1/C=N/Nc1cccc(C(=O)O)c1 | 78% | 7% | -32% | -21% | -11 | -32% | . | . | .
Cc1nn(C(C)C(=O)N2CCN(c3ccc(Cl)cc3)CC2)c(=O)c2cc3occc3n12 (stereo not given) | -5% | -5% | -22% | -10% | . | . | . | . | .
CCn1c(/C(C#N)=C/c2ccccc2Cl)nc2ccccc21 | -15% | -4% | -3%[60.1 µM] | -28% | . | . | . | . | .
